Test results published in PubChem BioAssay (NCI).
Compounds without any hit were thinned out: in the full panel of roughly 83,000, 20% have a hit.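 Method: cells in 96-well plates; compound added at one concentration; 48 h incubation; percent growth measured; values under 10 scored active.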 Activity calls are given as the source filed them.

How the values were obtained:
Test in all cases: NCI-60 one-dose screen, 48 h (100 = growth as untreated, 0 = no growth, -100 = all killed)
Conditions in all cases: 10 µM unless noted
[1] = test system: SR leukemia
[2] = test system: RPMI-8226 leukemia
[3] = test system: OVCAR-8 ovarian
[4] = test system: OVCAR-5 ovarian
[5] = test system: OVCAR-4 ovarian
[6] = test system: SK-OV-3 ovarian
[7] = test system: IGROV1 ovarian
[8] = test system: OVCAR-3 ovarian
[9] = test system: HS 578T breast
[10] = test system: NCI/ADR-RES ovarian

Measured: growth

O=C(c1ccccc1)C(Br)C(Br)c1ccccc1 (stereo not drawn)
active: [2] -3.12% | [7] -22.3% | [8] -10.9%
inactive: [1] 31.4% | [3] 78.8% | [4] 104% | [5] 90.2% | [6] 115% | [9] 104%

NCCCN(CCCN)CCCNCc1c2ccccc2c(CNCCCN(CCCN)CCCN)c2ccccc12
inactive: [1] 96.6% | [2] 91.7% | [3] 98.5% | [4] 108% | [5] 99.8% | [6] 100% | [7] 114% | [8] 107% | [9] 92.6%

CCCCCCCCCCCC(=O)OC(C)C(=O)NCCCC (stereo not drawn)
inactive: [1] 85.7% | [2] 104% | [3] 100% | [4] 107% | [5] 108% | [6] 102% | [7] 107% | [8] 107% | [9] 101%

O=C1Nc2ccc(Br)cc2C1=O
inactive: [1] 81.9% | [2] 96.4% | [3] 100% | [4] 103% | [5] 93.2% | [6] 93.9% | [7] 97.9% | [8] 90.5% | [9] 95.7%

CCCCCCCCCCCCCCCC[N+]1(C)CCCC1c1cccnc1 (stereo not drawn)
inactive: [1] 42.7% | [2] 21% | [3] 38.4% | [4] 48.4% | [5] 47.1% | [6] 60.5% | [7] 42.3% | [8] 38.3% | [9] 80.2%

CCOC(=O)/C(=C\c1ccc2ccccc2c1)P(=O)(OCC)OCC
inactive: [3] 20.1% | [4] 56.9% | [5] 62% | [6] 113% | [7] 56% | [8] 27.4% | [9] 16.7%
active: [1] -19.4% | [2] -25.3%

CC1(O)CCCCCC1
inactive: [1] 92.5% | [2] 102% | [3] 102% | [4] 105% | [5] 107% | [6] 93.9% | [7] 103% | [8] 103% | [9] 98.3%

O=C(NOC(=O)c1ccccc1)c1ccccc1
inactive: [1] 84.5% | [2] 75.7% | [3] 119% | [4] 109% | [5] 105% | [6] 109% | [7] 107% | [8] 115% | [9] 83.5% | [10] 93.7%

CN(C)c1ccc(/C=C/c2cc[n+](C)c(/C=C/c3ccc(N(C)C)cc3)c2)cc1
active: [1] -34.3% | [2] -26.4% | [3] 5.17% | [6] 7.83%
inactive: [4] 21.9% | [5] 19.9% | [7] 11% | [8] 20.5% | [9] 32.9% | [10] 58.8%

OC(CSc1ccccc1)CN1CCN(c2ccc(Cl)cc2)CC1 (stereo not drawn)
inactive: [1] 86.6% | [2] 81.4% | [3] 99.6% | [4] 102% | [5] 92.1% | [6] 110% | [7] 114% | [8] 121% | [9] 115%

Oc1c(Cl)cc(Cl)cc1C=NCC1CCC(CN=Cc2cc(Cl)cc(Cl)c2O)CC1 (stereo not drawn)
inactive: [1] 52.3% | [2] 76.7% | [3] 90% | [4] 114% | [5] 75.2% | [6] 88.5% | [7] 69.6% | [8] 83.5% | [9] 92.7% | [10] 85.2%

O=C1C=CC(=O)N1C1CCCCCCCCCCC1
inactive: [2] 31.1% | [3] 86% | [4] 99.8% | [5] 89.5% | [6] 90.6% | [7] 80.3% | [8] 53% | [9] 108%
active: [1] 5.7%

Cc1nnc(N/N=C/c2ccc([N+](=O)[O-])o2)[nH]c1=O
inactive: [2] 42.1% | [3] 21.1% | [5] 29.4% | [6] 10.4% | [7] 21% | [9] 22%
active: [1] 8.26% | [4] -2.06% | [8] -7.14% | [10] 8.65%

c1csc(-c2[nH]nc3c2CCc2ccccc2-3)c1
inactive: [1] 105% | [2] 81.3% | [3] 99.1% | [4] 24.1% | [5] 48.5% | [6] 98.1% | [7] 67.2% | [8] 28.1% | [9] 90%

O=C(c1ccccc1)c1cc2ccccc2oc1=O
inactive: [1] 107% | [2] 84.3% | [3] 96.9% | [4] 102% | [5] 95.2% | [6] 100% | [7] 64.8% | [8] 107%

CN(C)c1ccc(/C=C/c2sc3ccc4ccccc4c3[n+]2C)cc1
active: [1] -30.7% | [2] -26.6% | [3] -31.1% | [4] -27.3% | [5] -19.9% | [6] -23.7% | [7] -11.2% | [8] -63% | [9] -29.1%

CC(C)N=C(N)/N=C(\N)Nc1ccc2ccc3ccccc3c2c1
active: [1] -47.3% | [2] -26.9% | [3] -60.2% | [4] -88.5% | [5] -56.9% | [6] -63.3% | [7] -56.7% | [8] -83%

O=C(C[P+](c1ccccc1)(c1ccccc1)c1ccccc1)c1ccccc1
inactive: [1] 90.4% | [2] 92.6% | [3] 95.9% | [4] 89.6% | [5] 83.9% | [6] 104% | [7] 89.5% | [8] 93.8% | [9] 96.9% | [10] 82.8%

CC1(C)OC2C(COC(c3ccccc3)(c3ccccc3)c3ccccc3)OC(c3c[nH]c4c(N)ncnc34)C2O1 (stereo not drawn)
inactive: [1] 28.3% | [2] 27.4% | [3] 56.1% | [4] 82.9% | [5] 50.1% | [6] 70% | [7] 75.5% | [8] 53.8%

OC(c1cc2ccc(C(F)(F)F)cc2c2cc(C(F)(F)F)ccc12)C1CCCCN1 (stereo not drawn)
active: [1] -84.7% | [2] -54.5% | [3] -63.8% | [4] -99% | [5] -100% | [6] -100% | [7] -83.9% | [8] -100% | [9] -44.2% | [10] -84.6%

CC(C)c1ccc(Nc2n[nH]c(=S)s2)cc1
inactive: [1] 101% | [2] 108% | [3] 102% | [4] 119% | [5] 104% | [6] 106% | [7] 106% | [8] 98.9% | [9] 116%

O=[N+]([O-])CC(O)c1ccccc1 (stereo not drawn)
inactive: [1] 88.2% | [2] 89.7% | [3] 97.7% | [4] 95.7% | [5] 93.8% | [6] 118% | [7] 112% | [8] 121% | [9] 125%

COc1ccc(C(Cn2ccnc2)Sc2ccc(Cl)c(Cl)c2)cc1 (stereo not drawn)
inactive: [1] 97.4% | [2] 50.7% | [3] 91% | [4] 91.3% | [5] 79.6% | [6] 86.4% | [7] 59.3% | [8] 89.7% | [9] 112%

CCN(CC)CC(O)c1cc(-c2ccc(Cl)cc2)nc2cc(Cl)ccc12 (stereo not drawn)
inactive: [2] 34.4% | [3] 38% | [4] 14.2% | [5] 53.3% | [6] 60% | [7] 10.3% | [8] 56.8% | [9] 40.6%
active: [1] -12.3%

O=C(CBr)c1ccc(OC(=O)c2ccccc2)cc1
inactive: [1] 88.6% | [2] 89.9% | [3] 104% | [4] 102% | [5] 99% | [6] 100% | [7] 116% | [8] 105% | [9] 108% | [10] 101%

O=[N+]([O-])c1ccc([I+]c2ccccc2)cc1
inactive: [1] 17.7% | [2] 41.6% | [6] 50.2% | [7] 43.4%
active: [3] -27.6% | [4] -85.8% | [5] -91% | [8] -15.3% | [9] 1.04%

Cc1cc(N/N=C/c2ccccn2)nc2ccccc12
active: [3] 6.78% | [7] 2.45%
inactive: [1] 11.5% | [2] 13.7% | [4] 37.9% | [5] 16.4% | [6] 31.6% | [8] 28.6% | [9] 74.8%

Oc1c(C(Nc2ccccc2)c2ccccc2)ccc2cccnc12 (stereo not drawn)
inactive: [1] 27.3% | [2] 37.3% | [3] 19.8% | [4] 59.5% | [5] 33.2% | [6] 40.5% | [7] 41.3% | [8] 24.3%

Cc1cc(C)c([I+]c2c(C)cc(C)cc2C)c(C)c1
active: [1] -49.1% | [2] -8.17% | [3] -60.3% | [4] -7.26% | [5] -44.8% | [6] -26.4% | [7] -47.6% | [8] -44.9%
inactive: [9] 20.5%

Cc1cc(C(N)=O)cc(C)c1C(=O)OCCCl
inactive: [1] 89.6% | [2] 111% | [3] 102% | [4] 108% | [5] 103% | [6] 105% | [7] 111% | [8] 99.5% | [9] 97% | [10] 107%

O=[n+]1c2ccccc2n([O-])c2cc(Cl)ccc21
inactive: [2] 73.8% | [3] 43% | [4] 108% | [5] 40.3% | [6] 87.7% | [7] 65.6% | [8] 44.6% | [9] 88.8%
active: [1] 1.27%
